Screening results deposited in PubChem BioAssay by National Center for Advancing Translational Sciences (NCATS).
ALOX12 inh: inhibitors of human 12S-lipoxygenase ALOX12. purified 12hLO, xylenol orange hydroperoxide absorbance. Potency, µM (top dose mostly 108 µM), for inactives: at the top dose activity change, negative = inhibition, actives largely listed as inhibitors. 580,000 compounds, 1.1% hits. P18054; note: potency is the fitted concentration of half-maximal effect; % is set by controls: 0 for no effect and ±100 for the full control effect
Target sequence (P18054 whole entry, looked up): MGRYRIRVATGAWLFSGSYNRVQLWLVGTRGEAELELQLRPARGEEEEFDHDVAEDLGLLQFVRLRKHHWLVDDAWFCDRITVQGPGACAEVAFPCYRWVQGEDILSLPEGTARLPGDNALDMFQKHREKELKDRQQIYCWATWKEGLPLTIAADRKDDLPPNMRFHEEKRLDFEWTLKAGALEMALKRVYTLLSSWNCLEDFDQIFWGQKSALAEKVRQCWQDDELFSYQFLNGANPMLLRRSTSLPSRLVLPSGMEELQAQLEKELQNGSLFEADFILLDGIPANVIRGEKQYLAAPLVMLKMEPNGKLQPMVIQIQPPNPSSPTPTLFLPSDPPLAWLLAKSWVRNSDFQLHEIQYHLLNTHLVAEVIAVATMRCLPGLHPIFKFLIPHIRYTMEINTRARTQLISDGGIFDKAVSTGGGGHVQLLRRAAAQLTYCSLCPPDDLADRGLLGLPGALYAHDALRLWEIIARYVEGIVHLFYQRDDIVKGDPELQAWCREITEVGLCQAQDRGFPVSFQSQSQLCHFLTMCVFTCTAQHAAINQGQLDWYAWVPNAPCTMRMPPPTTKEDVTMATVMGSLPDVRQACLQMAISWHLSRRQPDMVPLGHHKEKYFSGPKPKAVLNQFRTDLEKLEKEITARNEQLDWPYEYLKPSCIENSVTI
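Purified human 12hLO (150 nM final) in 25 mM Hepes, 0.01% Triton X-100, pH 7.0 was preincubated 15 min at room temperature with compound. Then 40 uM arachidonic acid was added, 30 min. Hydroperoxide was read by Fe-XO absorbance ratio 573/405 nm.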
hERG WT inh: inhibitors of human wildtype KCNH2 potassium channel | 340,000 compounds, 0.37% hits | U2OS, BacMam KCNH2, thallium flux FluxOr; stronger effect = lower value | AID 720551 | activity change, % at 1.84 µM | Q12809;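 active = maximum activity change below -70%; inconclusive = maximum activity change between -70% and -50%; inactive = maximum activity change above -50%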; note: % is set by controls: 0 for no effect and ±100 for the full control effect
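U2OS cells transduced with wild-type KCNH2 virus are loaded with FluxOr dye for 45 min, and thallium flux is measured in kinetic reads before and after stimulation buffer. Rate constants are normalized to DMSO controls.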
A-T KAP1 phos: potential ataxia-telangiectasia treatment | F2112 A-T fibroblasts, KAP-1 phosphorylation AlphaLISA; neocarzinostatin DNA damage 30 min before lysis | Potency, µM (titrated, usually from 57.5 µM), inactives show at the highest dose activation, hits mostly activators | 320,000 compounds, 0.19% hits | AID 485349; note: potency is the fitted concentration of half-maximal effect; % of control where 0% means no effect; nearly all actives have a fitted effect of over 45% in size
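hTERT-immortalized A-T patient fibroblasts (F2112), 500 cells/well in OPTI-MEM, 1% FBS, got compounds for 60 min, then NCS for 30 min at 37C. Lysates were then assayed for phospho-KAP-1 by AlphaLISA (anti-pKAP1 donor, anti-KAP1 acceptor beads), 6 hr at 25C.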
KCNH2 3.1 block: blocks the human KCNH2 3.1 channel isoform. U2OS KCNH2 3.1, thallium flux FluxOr; stronger effect = lower value. activity change, % (tested at about 1.8 µM). 340,000 compounds, 0.95% hits;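 active = maximum activity change below -70%; inconclusive = maximum activity change from -70% to -50%; inactive = maximum activity change above -50%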;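 note: thallium influx rate constant from kinetic fluorescence after stimulation buffer; % is set by controls: 0 for no effect and ±100 for the full control effect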
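FluxOr-based Tl+ influx in U2OS cells transduced with KCNH2 3.1 virus; rate constants normalized to DMSO controls.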
* = called active by the depositor; u = inconclusive; x = no result shown; ! = a repeat was not active; [ ] = remark or other dose. Compounds with a hit are over-represented: about 1.8% of the library has one in this group of screens. Unless noted, calls come from the whole dose curve; as a rule, active = well fitted curve in the direction sought with a large enough effect; inconclusive = small, poorly fitted or top-dose-only effect, or another doubt; inactive = no such curve, though single readings can be large; an effect the other way counts as inactive or inconclusive.

SMILES | ALOX12 inh | hERG WT inh | A-T KAP1 phos | KCNH2 3.1 block
Cc1nn2c(c1-c1cccnc1N1CCOCC1)N(CCc1ccccc1)CCC2 | 20µM* | x | x | x
Cc1cc(SCC(=O)c2ccc(O)c(O)c2)n2nc(C)c(-c3ccccc3)c2n1 | 40µM* | -19 | -7% | 11
CC1(C)CC2(CC(c3ccccc3)Oc3cc(O)ccc32)NC(=S)N1 (centres undefined) | 32µM* | -3 | 0% | -32
COC(=O)C(C)Sc1n[nH]c(=S)s1 (centres undefined) | u | 3 | x | 4
COc1cc(CN(C)C(C)C(=O)Nc2ccc([N+](=O)[O-])cc2Cl)ccc1OC(F)F (centres undefined) | u | -95* | 1% | u
COc1ccc(OCC(=O)N2CCC(c3nc4ccccc4o3)CC2)cc1 | -10% | x | x | x
OC(COc1ccc(-c2ccccc2)cc1)CN1CCCCC1 (centres undefined) | -28% | 14 | x | -73*
CCc1c(O)nc(SC2CC(=O)N(c3ccccc3)C2=O)[nH]c1=O (centres undefined) | 10µM* | -2 | -8% | -6
O=C(Nc1ccc(OCC(=O)N2CCOCC2)cc1)Nc1cccc(Cl)c1 | 2% | 14 | 6%[11.5 µM] | -82*
Cc1ccc(C(=O)OCC(=O)Nc2sc3c(c2C#N)CCCC3)cc1NC(=O)c1ccco1 | 35µM* | -14 | 4% | -4
CN1Cc2cccn2CC1CNC(=O)c1ccsc1 (centres undefined) | 71% | x | x | x
CC1(c2ccccc2)N(Cc2cccnc2)C(=O)OC12CCN(Cc1ccccc1O)CC2 (centres undefined) | 44% | x | x | x
O=C(c1ccccc1F)N1CCC2(CC1)C(=O)NCN2Cc1ccc(Cl)cc1 | 22% | x | x | x
O=C(COC(=O)c1cc(S(=O)(=O)N2CCOCC2)ccc1O)Nc1cc(S(=O)(=O)N2CCCC2)ccc1Cl | -12% | -146* | -6% | -194*
COc1ccc(-c2ccc3c(n2)CN(Cc2ccccc2F)C(=O)CO3)cc1OC | -21%[176 µM] | x | x | x
CC(/C=N/NC(=O)C1CC1)c1ccccc1 (centres undefined) | 22% | x | x | x
O=C1C=CC(=O)C(C2=C3C(=O)N(CCc4ccccc4)CC(=O)N3CCC2)=C1 | 40µM* | -24 | -22% | x
Cc1ccc(C(=O)NC(=S)Nc2cccc(NC(=O)c3ccccc3)c2)cc1[N+](=O)[O-] | 25µM* | -13 | -2% | -13
COc1cccc(CN2CCN(S(=O)(=O)c3cc(OC)ccc3OC)CC2)c1 | -10% | x | x | x
CCN(CC)C(=O)C1=C(C)N(CCC2=CCCCC2)C(=O)C(CC(=O)NC(c2ccccc2)c2ccccc2)C1 (centres undefined) | u | -88* | x | -15
c1ccc(-n2nnnc2SCc2nc3ccccc3[nH]2)cc1 | -14% | x | x | x
COc1ccc(N(Cc2cc3cccc(C)c3[nH]c2=O)S(C)(=O)=O)cc1 | u | -25 | x | -82*
CC(=O)c1ccc(C(=O)O)s1 | 16µM* | x | x | x
CCN(CC)CCCN(C(=O)c1ccc(Br)cc1)c1nc(-c2ccc(OC)cc2)cs1 | u | -135* | -1% | -109*
O=S(=O)(N1CC=C(c2c[nH]c3cc(F)ccc23)CC1)N1CCCCCC1 | 16µM* | x | x | x
SMILES | ALOX12 inh | hERG WT inh | A-T KAP1 phos | KCNH2 3.1 block
Cc1csc(CNC(=O)c2cccnc2)n1 | 0% | x | x | x
CCOC(=O)c1c(C)nc2sccn12 | 17% | 12 | 1% | -95*
CCOC(=O)c1cnc(SCc2ccccc2)nc1N | -2% | -6 | 6% | -22
COCc1cc(=O)n(CC(=O)Nc2ccc(Br)cc2F)c(N2CCOCC2)n1 | 12% | x | x | x
CC(/C=N/NC(=O)C(O)c1ccccc1)=C\c1ccccc1 (centres undefined) | 8% | -13 | 8% | -169*
Cc1nc(-c2ccc(NC(=O)c3ccc(Br)o3)c(C)c2)no1 | -2% | x | x | x
COC(=O)c1ccc(C(=O)OC)c(NC(=O)CN(c2ccc3c(c2)OCO3)S(C)(=O)=O)c1 | 10% | -9 | 0% | -132*
CC1CCN(S(=O)(=O)c2ccc3c(c2)N(CC(=O)NCCN2C(C)CCCC2C)C(=O)CS3)CC1 (centres undefined) | -1% | -76* | 2% | -23
Cc1noc(-c2cn(C3CCN(C(=O)c4cccc(C(F)(F)F)c4)C3)nn2)n1 (centres undefined) | 0% | x | x | x
O=C(CN1CCN(Cc2ccc3c(c2)OCO3)CC1)N1c2ccccc2Sc2ccccc21 | 0.79µM* | x | x | x
Cc1ccc(Nc2nc(N)nc(CN3CCN(Cc4ccc5c(c4)OCO5)CC3)n2)cc1 | 2% | -44 | 2% | -80*
COCCOC1CN(C2CCN(Cc3ccc(F)c(F)c3)CC2)C12CCCCC2 (centres undefined) | 0% | x | x | x
COc1cccc(CN2CCCC(O)(CN3CCSCC3)C2=O)c1 (centres undefined) | 12% | x | x | x
O=C(Nc1ccc(N2CCN(C(=O)c3ccccc3)CC2)cc1)c1ccc(Br)o1 | 381% | 1 | -7% | -11
COC(=O)c1ccsc1NC(=O)CSc1nnnn1-c1ccccc1SC | -3% | -22 | 25% | -88*
COCCNC(=S)NC(=O)c1ccc(C(C)(C)C)cc1 | 13µM* | 13 | -1% | 10
CC1CCCCN1CCCNC(=O)C1CCN(c2nnc(-n3cccc3)s2)CC1 (centres undefined) | 7% | 23 | -1% | -201*
CC(=O)c1ccc(N2CCN(CC(=O)Nc3ccnn3Cc3cccc(Cl)c3)CC2)c(F)c1 | 37% | x | x | x
O=C(CC1CCCC1)N1CCC2(CC1)CC(N(Cc1ccccc1)C1CC1)CCO2 (centres undefined) | 0% | x | x | x
c1ccc(N2CCN(Cc3ccc4c(c3)OCO4)CC2)nc1 | u | -2 | x | 19
O=C(CCC(=O)N1CCOc2ccc(Cl)cc21)NCCCN1CCN(c2ccccc2F)CC1 | 10% | 30 | -6% | -10
CC(=O)Nc1ccc(C=NNc2ccc(S(=O)(=O)Nc3ccccc3C(=O)O)cc2[N+](=O)[O-])cc1 | u | 4 | 7% | 7
CCCCCCCCCCCCCCCC[N+](C)(C)Cc1ccc(F)cc1 | 45µM* | 3 | x | -4
O=C(c1cccnc1)N1CCCC(Cc2nc(C3CCOCC3)no2)C1 (centres undefined) | 7% | x | x | x
CCOc1ccc(Nc2nc(C)c(NC(=O)c3ccc(C)cc3)c(Nc3ccc(OCC)cc3)n2)cc1 | 22µM* | x | x | x
SMILES | ALOX12 inh | hERG WT inh | A-T KAP1 phos | KCNH2 3.1 block
COc1ccc(Br)cc1CNC(=O)CN1C(=O)CSc2ccc(S(=O)(=O)N3CCOCC3)cc21 | -11% | x | x | x
O=C1CN(Cc2ccccc2)CCN1c1ccc(Cl)nn1 | 26%[176 µM] | x | x | x
CCN1CCN(c2nc(Nc3ccc(Cl)cc3)c3nccnc3n2)CC1 | -24% | x | x | x
O=C(NNc1cccc(Cl)n1)c1cccnc1Cl | -1% | x | -11% | -3
COCCN1C(=O)c2ccccc2C(C(=O)Nc2cccc(C)n2)C12CCCC2 (centres undefined) | 30% | x | x | x
O=C1CCC2(C(=O)NCCc3ccccc3)CCCC=C2N1c1ccccc1 (centres undefined) | 44% | x | x | x
COc1ccc(C[C@H](NC(=O)C2=C[C@@H](NS(=O)(=O)c3cccc(C(F)(F)F)c3)[C@@H](O)[C@H](O)C2)C(N)=O)cc1 | 4% | x | x | x
O=C(CSc1nnc(SCc2ccccc2)s1)N/N=C/C=C\c1ccco1 | 18µM* | 13 | -1% | 3
